Source: PubChem BioAssay
Rows were chosen to be rich in hits. Some 5.5% of all compounds tested hit in one or more screens of this group.
Giardia killer – kills Giardia lamblia. Giardia lamblia trophozoite viability. activity change, % at 7.66 µM, hits read low. 0.15% of 340,000 active. AID 540267; in the data active = activity change below about -80%; inconclusive = between about -30% and that limit;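 note: parasites exposed to compound for two days anaerobically before the ATP read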
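Viability, read as ATP luminescence: trophozoites at 100 cells/well, compound added, 48 hrs anaerobic at 37 deg C, then 15-30 min room-temperature development before reading.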
ELG1 repair inh – ELG1-dependent DNA repair inhibition. HEK293T ELG1-luciferase reporter, luminescence, 16 h; DNA damage induced by 5-fluorouridine. Potency, µM (titrated, usually from 46.1 µM), without a hit: at the highest dose activity change, negative = inhibition, actives largely listed as inhibitors. 2.3% of 330,000 active. AID 504467; note: potency is the fitted concentration of half-maximal effect; nearly all actives have a fitted effect of over 55% in size
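HEK293T cells expressing luciferase-tagged ELG1 (2,000/well) received 5-Fluorouridine plus compound or DMSO for 16 hr at 37 °C. Luciferase was read by ONE-Glo luminescence after 30 min at room temperature.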
Coupling enz – coupling enzyme interference in Giardia aldolase counter-screen; coupling enzyme system counterscreen, AmpLite Red fluorescence; activity change, negative = inhibition, % at 58.2 µM, hits read low; 0.67% of 290,000 active; in the data active = activity change below about -30%
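Counterscreen lacking aldolase: glyceraldehyde-3-phosphate coupling-enzyme reagent preincubated 10 min at RT with compound (at 57.5 uM final), then substrate/coupling system with AmpLite Red added; fluorescence read at 525/598 nm after 20 min RT.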
Sfp PPTase inh – inhibitors of Bacillus subtilis Sfp phosphopantetheinyl transferase; Q9F4F7; Biochemical Sfp PPTase activity, qHTS; Potency, µM, for the others: largest response in the series, negative = inhibition, usual class: inhibitors; 3.5% of 310,000 active; AID 1490;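 note: the enzyme is Sfp with the accession as filed and its product quenches rhodamine fluorescence; potency is the fitted concentration of half-maximal effect; 0% = enzyme reaction without inhibitor and -100% = no enzyme wells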
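With Hepes-Na pH 7.6 buffer containing 10 mM MgCl2, Sfp (15 nM) modified BHQ-2-YbbR (12.5 uM) using rhodamine-CoA (5 uM). Two reads 30 minutes apart at 525/598 nm yielded each well's rate.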
The depositor's hits bear a star. Unless noted, calls come from the whole dose curve; as a rule, active = well fitted curve in the direction sought with a large enough effect; inconclusive = small, poorly fitted or top-dose-only effect, or another doubt; inactive = no such curve, though single readings can be large; an effect the other way counts as inactive or inconclusive. Unless noted, % is set by controls: 0 for no effect and ±100 for the full control effect.

OC(CNCc1ccco1)Cn1c2ccc(Br)cc2c2cc(Br)ccc21 (stereo not given) was read as Giardia killer -3, ELG1 repair inh inconclusive, Coupling enz 2 and Sfp PPTase inh 20µM*.
For O=C(C1=C(O)C(=O)N(c2nccs2)C1c1ccccc1)c1cc2ccccc2o1 (stereo not given) the results were Giardia killer 5, ELG1 repair inh inconclusive, Coupling enz 4 and Sfp PPTase inh 5µM*.
Screening O=c1/c(=C/c2ccccn2)sc2nc3ccccc3n12 returned Giardia killer -4, ELG1 repair inh inconclusive, Coupling enz 0 and Sfp PPTase inh -4%.
`CCc1nc2ccc(C(=O)Nc3cccc(C(C)=O)c3)cc2nc1CC` gave Giardia killer 9, ELG1 repair inh 18µM*, Coupling enz 0 and Sfp PPTase inh 6%.
Screening O=C(CSc1nc2ccc([N+](=O)[O-])cc2[nH]1)NC1CCCCCC1 returned Giardia killer 4, ELG1 repair inh 16µM*, Coupling enz -3 and Sfp PPTase inh 23%.
Screening CN(CC(=O)Nc1cccc(F)c1)C(=O)c1cccc(S(=O)(=O)N2CCN(c3ccc(F)cc3)CC2)c1 returned Giardia killer 22.
`Cc1cc(Cl)ccc1N=C1N=C(N)c2ccccc21` gave Giardia killer 8, ELG1 repair inh -29%, Coupling enz 2 and Sfp PPTase inh -5%.
CCc1ccccc1NC(=O)c1ccc([N+](=O)[O-])s1 was read as Giardia killer inconclusive, ELG1 repair inh 12µM*, Coupling enz 2 and Sfp PPTase inh 21%.
`Cc1cccc(N2CCN(C(=O)C3CCN(S(=O)(=O)c4cccc5cccnc45)CC3)CC2C)c1` (stereo not given) gave Giardia killer 10, ELG1 repair inh 18µM*, Coupling enz -8 and Sfp PPTase inh -4%.
Screening COc1cc(C)c(Br)cc1S(=O)(=O)NCc1cccs1 returned Giardia killer -12, ELG1 repair inh -3%, Coupling enz -3 and Sfp PPTase inh 9%.
Screening CCn1c(/C=C/c2ccc(O)c(O)c2)nc2ccccc2c1=O returned Giardia killer 4, ELG1 repair inh -18%, Coupling enz -7 and Sfp PPTase inh 79µM*.
CCN(Cc1ccccc1)S(=O)(=O)c1ccc(C(=O)N(CCCN(C)C)c2nc3cc(C)cc(C)c3s2)cc1 was read as Giardia killer -29 and ELG1 repair inh inconclusive.
`Cc1ccsc1C(=O)C1CCCN(Cc2cccn2-c2ccc(Cl)cn2)C1` (stereo not given) gave Giardia killer -7, ELG1 repair inh -9%, Coupling enz 7 and Sfp PPTase inh 8%.
Screening COCCNC(=O)CSc1nc2ccccc2c(=O)n1CCC(=O)N1CCN(c2ccccc2)CC1 returned Giardia killer -1, ELG1 repair inh -10%, Coupling enz 1 and Sfp PPTase inh -1%.
For CC(C)CSc1n[nH]c(=S)s1 the results were Giardia killer -14, ELG1 repair inh -18%, Coupling enz 6 and Sfp PPTase inh 35µM*.
CC(=O)NCCNc1nc(-c2cccc(C#N)c2)nc2ccccc12 was read as Coupling enz -1 and Sfp PPTase inh 18%.
`COc1ccc(N2CC(C(=O)Nc3nnc(SCC(=O)c4ccccc4)s3)CC2=O)cc1` (stereo not given) gave Giardia killer 1, ELG1 repair inh 0%, Coupling enz 14 and Sfp PPTase inh 28µM*.
CNC(=S)N/N=C/c1c(C(=O)OC)cnn1-c1ccc(F)cc1F was read as Giardia killer 18, ELG1 repair inh inconclusive, Coupling enz -21 and Sfp PPTase inh 15%.
Screening O=C(CSc1nc2sc3c(c2c(=O)n1-c1ccccc1)CCCC3)N/N=C/c1ccccc1C(=O)O returned Giardia killer 19, ELG1 repair inh 2%, Coupling enz 16 and Sfp PPTase inh 30%.
Screening N#Cc1ccccc1NC(=O)COC(=O)c1c[nH]c2ccccc12 returned Giardia killer -9 and ELG1 repair inh 11%.
For Cc1ccccc1N(CC(=O)N1CCCCCC1)S(C)(=O)=O the results were Giardia killer -5, ELG1 repair inh -3%, Coupling enz 1 and Sfp PPTase inh 12%.
Screening CC1=NN(C(=O)COc2cc(C)ccc2C(C)C)C(O)(c2ccccc2)C1 (stereo not given) returned Giardia killer 1, ELG1 repair inh 21µM*, Coupling enz 0 and Sfp PPTase inh 7%.
O=C(OCC(=O)N1CCCc2ccccc21)c1ccc(S(=O)(=O)C(F)F)cc1 was read as Giardia killer 5 and ELG1 repair inh 3%.
For CCN(CC)S(=O)(=O)c1ccc2c(c1)[nH]c(=S)n2CC the results were Giardia killer -8, ELG1 repair inh inconclusive, Coupling enz 1 and Sfp PPTase inh 56µM*.
CCOC(=O)C1CCN(C(=O)C(C)Sc2nnc3ccccn23)CC1 (stereo not given) was read as Giardia killer -22 and ELG1 repair inh 21%.
CN(C)Cc1cc(C(C)(C)C)cc(C(C)(C)C)c1O was read as Giardia killer -9, ELG1 repair inh 0%, Coupling enz 0 and Sfp PPTase inh 10%.
O=c1c2ccccc2nc(/C=C/c2ccc([N+](=O)[O-])cc2)n1CCCO was read as Giardia killer -6, ELG1 repair inh 18µM*, Coupling enz 1 and Sfp PPTase inh -5%.
Screening CCOC(=O)CN(C(=O)CSc1nnnn1C)c1ccccc1 returned Giardia killer -10 and ELG1 repair inh 17%.
Screening COc1ccc(/C=N/NC(=O)c2nc(-c3ccccc3)cc(-c3ccccc3)n2)cc1O returned Giardia killer -1, ELG1 repair inh 6.5µM*, Coupling enz 0 and Sfp PPTase inh -15%.
`O=C(Nc1ccc(F)c([N+](=O)[O-])c1)C(=O)c1c(O)[nH]c2ccccc12` gave Giardia killer 2, ELG1 repair inh 7%, Coupling enz 2 and Sfp PPTase inh 20µM*.
`Cc1ccc2c(C)c(C(=O)NCCN3CCOC3=O)oc2c1C` gave Giardia killer -25, ELG1 repair inh -3%, Coupling enz -2 and Sfp PPTase inh 9%.
`O=C(N/N=C/c1ccc(F)cc1)c1cccc(NC(=O)c2ccccc2Cl)c1` gave Giardia killer -14, ELG1 repair inh 0%, Coupling enz 0 and Sfp PPTase inh 25%.
Screening COc1ccc(/C=C/C(=O)c2ccc([N+](=O)[O-])o2)cc1OC returned Giardia killer -3 and ELG1 repair inh 12µM*.
Cc1ccc2c(c1)C1CC(C)(O2)N(c2cccc(C(=O)N3CCN(c4ccccn4)CC3)c2)C(=O)N1 (stereo not given) was read as Giardia killer 48, ELG1 repair inh -9% and Sfp PPTase inh 13%.
For COCCn1c(=O)c(-c2cccc(C#N)c2)nc2cnc(N(C)C)nc21 the results were Coupling enz -2 and Sfp PPTase inh 22%.
